Results as given in the supplement of paper PMC10849652.
About 8,800 targets were measured; listed, in parts, are those with a hit and a random draw of the rest. About 0.5% of all pairs of compound and target were hits.

How the values were obtained:
Test in all cases: log2 fold change, soluble protein after heating vs DMSO (PISA); higher = thermal stabilisation; K562 lysate, 10 uM; active = over 0.2 and 3.5 SD of the protein, either way, in both replicates (recomputed)
alvocidib = compound: CN1CC[C@H](c2c(O)cc(O)c3c(=O)cc(-c4ccccc4Cl)oc23)[C@H](O)C1 [alvocidib]
How it was run: (§1)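 K562 pellets were dounce-homogenised in PBS pH 7.4 containing 1 mM MgCl2, and the crude extract, at 1 mg/mL protein, was exposed to 10 μM compound for 30 min. Aliquots were heated for 3 min across 48°C-58°C, pooled, brought to 0.5% NP-40 at 4°C and spun at 21,000xg for 90 min, with the supernatant taken as soluble protein. TMTpro 16plex LC-MS/MS with equalised channel sums quantified that protein. Values are log-two fold changes in thermal stability relative to solvent controls, taken from duplicates.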

Tubastatin A = compound: CN1CCc2c(c3ccccc3n2Cc2ccc(C(=O)NO)cc2)C1 [Tubastatin A]
How it was run: as §1

[1] = compound: CNC(=O)C1=CC=CC=C1NC2=NC(=NC=C2Cl)NC3=C(C=C(C=C3)N4CCOCC4)OC
How it was run: as §1

defactinib = compound: CNC(=O)c1ccc(Nc2ncc(C(F)(F)F)c(NCc3nccnc3N(C)S(C)(=O)=O)n2)cc1 [defactinib]
How it was run: as §1

[2] = compound: CNc1nc(-c2ccc3c(N)n[nH]c3c2)cc(N2C[C@@H](C(=O)NC3CCCCC3)CC[C@H]2C)n1
How it was run: as §1

encorafenib = compound: COC(=O)N[C@@H](C)CNc1nccc(-c2cn(C(C)C)nc2-c2cc(Cl)cc(NS(C)(=O)=O)c2F)n1 [encorafenib]
How it was run: as §1

[3] = compound: COC(=O)[C@H](CCSC)NC(=O)C1=C(C=C(C=C1)NC[C@H](CS)N)C2=CC=CC=C2
How it was run: as §1

alisertib = compound: COc1cc(Nc2ncc3c(n2)-c2ccc(Cl)cc2C(c2c(F)cccc2OC)=NC3)ccc1C(=O)O [alisertib]
How it was run: as §1

[4] = compound: COc1cc2nc(-c3cc(F)ccc3O)nc(N[C@@H]3CNC[C@H]3C(C)(C)O)c2cc1OC
How it was run: as §1

gefitinib = compound: COc1cc2ncnc(Nc3ccc(F)c(Cl)c3)c2cc1OCCCN1CCOCC1 [gefitinib]
How it was run: as §1

lapatinib = compound: CS(=O)(=O)CCNCc1ccc(-c2ccc3ncnc(Nc4ccc(OCc5cccc(F)c5)c(Cl)c4)c3c2)o1 [lapatinib]
How it was run: as §1

pictilisib = compound: CS(=O)(=O)N1CCN(Cc2cc3nc(-c4cccc5[nH]ncc45)nc(N4CCOCC4)c3s2)CC1 [pictilisib]
How it was run: as §1

crizotinib = compound: C[C@@H](Oc1cc(-c2cnn(C3CCNCC3)c2)cnc1N)c1c(Cl)ccc(F)c1Cl [crizotinib]
How it was run: as §1

[5] = compound: C[C@H](C1=CC=C(C=C1)C(=O)NC2=C3C=CNC3=NC=C2)N
How it was run: as §1

duvelisib = compound: C[C@H](Nc1ncnc2nc[nH]c12)c1cc2cccc(Cl)c2c(=O)n1-c1ccccc1 [duvelisib]
How it was run: as §1

gandotinib = compound: Cc1cc(Nc2cc(CN3CCOCC3)c3nc(C)c(Cc4ccc(Cl)cc4F)n3n2)n[nH]1 [gandotinib]
How it was run: as §1

tozasertib = compound: Cc1cc(Nc2cc(N3CCN(C)CC3)nc(Sc3ccc(NC(=O)C4CC4)cc3)n2)n[nH]1 [tozasertib]
How it was run: as §1

doramapimod = compound: Cc1ccc(-n2nc(C(C)(C)C)cc2NC(=O)Nc2ccc(OCCN3CCOCC3)c3ccccc23)cc1 [doramapimod]
How it was run: as §1

bafetinib = compound: Cc1ccc(NC(=O)c2ccc(CN3CC[C@H](N(C)C)C3)c(C(F)(F)F)c2)cc1Nc1nccc(-c2cncnc2)n1 [bafetinib]
How it was run: as §1

[6] = compound: Cc1cccc(CC(=O)N2CCc3c2ccc(-c2cn(C)c4ncnc(N)c24)c3F)n1
How it was run: as §1

Measured: log2 fold change

MARK2 (UniProt E9PC69)
inactive: alvocidib -0.032 | Tubastatin A -0.049 | [1] -0.187 | defactinib -0.087 | [2] 0.056 | encorafenib 0.181 | [3] 0.211 | alisertib 0.021 | [4] 0.01 | gefitinib -0.03 | lapatinib 0.003 | pictilisib 0.052 | crizotinib -0.14 | [5] 0.131 | duvelisib -0.068 | gandotinib -0.166 | tozasertib -0.233 | doramapimod 0.075 | bafetinib -0.071 | [6] 0.025

MED16 (UniProt Q9Y2X0)
active: gandotinib -0.261
inactive: alvocidib 0.01 | Tubastatin A -0.093 | [1] 0.02 | defactinib -0.014 | [2] 0.004 | encorafenib -0.011 | [3] 0.038 | alisertib -0.015 | [4] -0.004 | gefitinib 0.019 | lapatinib -0.014 | pictilisib -0.154 | crizotinib 0.03 | [5] 0.167 | duvelisib -0.027 | tozasertib 0.012 | doramapimod 0.021 | bafetinib 0.051 | [6] -0.065

LZTR1 (UniProt Q8N653)
inactive: alvocidib 0.178 | Tubastatin A -0.168 | [1] -0.001 | defactinib -0.036 | [2] -0.012 | encorafenib -0.039 | [3] 0.174 | alisertib -0.047 | [4] 0.137 | gefitinib 0.091 | lapatinib 0.177 | pictilisib -0.031 | crizotinib -0.092 | [5] 0.135 | duvelisib -0.033 | gandotinib -0.121 | tozasertib -0.023 | doramapimod 0.083 | bafetinib 0.005 | [6] 0.026

KIF2C (UniProt Q99661)
inactive: alvocidib 0.011 | Tubastatin A -0.18 | [1] -0.006 | defactinib 0.018 | [2] 0.002 | encorafenib 0.004 | [3] 0.096 | alisertib -0.006 | [4] 0.001 | gefitinib -0.014 | lapatinib 0.002 | pictilisib -0.003 | crizotinib -0.007 | [5] 0.004 | duvelisib 0.011 | gandotinib -0.051 | tozasertib -0.008 | doramapimod 0.022 | bafetinib 0.004 | [6] -0.002

KLC4 isoform 3 (UniProt Q9NSK0)
UniProt Q9NSK0, sequence (Q9NSK0 whole entry, looked up): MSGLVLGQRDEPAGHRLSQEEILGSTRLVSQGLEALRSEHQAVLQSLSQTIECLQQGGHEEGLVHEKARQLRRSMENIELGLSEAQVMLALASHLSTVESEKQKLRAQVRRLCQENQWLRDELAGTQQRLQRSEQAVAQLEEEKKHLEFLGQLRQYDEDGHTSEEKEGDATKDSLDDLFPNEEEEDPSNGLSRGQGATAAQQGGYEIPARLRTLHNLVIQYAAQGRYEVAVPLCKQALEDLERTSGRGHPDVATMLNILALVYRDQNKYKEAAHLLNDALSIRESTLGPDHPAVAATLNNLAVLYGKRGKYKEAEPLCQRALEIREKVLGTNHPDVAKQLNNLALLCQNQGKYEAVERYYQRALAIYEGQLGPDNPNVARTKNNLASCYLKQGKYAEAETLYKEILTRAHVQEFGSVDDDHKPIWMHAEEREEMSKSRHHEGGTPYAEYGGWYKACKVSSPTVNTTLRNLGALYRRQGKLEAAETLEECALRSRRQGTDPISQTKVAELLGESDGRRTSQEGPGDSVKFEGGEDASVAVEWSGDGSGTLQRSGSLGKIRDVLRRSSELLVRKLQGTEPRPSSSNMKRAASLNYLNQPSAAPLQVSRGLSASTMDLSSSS
inactive: alvocidib -0.01 | Tubastatin A -0.091 | [1] -0.008 | defactinib 0.014 | [2] -0.084 | encorafenib 0.014 | [3] 0.007 | alisertib 0.014 | [4] 0.014 | gefitinib -0.028 | lapatinib -0.002 | pictilisib -0.053 | crizotinib -0.027 | [5] 0.019 | duvelisib 0.029 | gandotinib -0.074 | tozasertib -0.021 | doramapimod 0.034 | bafetinib -0.018 | [6] 0.001

KIF4B (UniProt Q2VIQ3)
UniProt Q2VIQ3, sequence (Q2VIQ3 whole entry, looked up): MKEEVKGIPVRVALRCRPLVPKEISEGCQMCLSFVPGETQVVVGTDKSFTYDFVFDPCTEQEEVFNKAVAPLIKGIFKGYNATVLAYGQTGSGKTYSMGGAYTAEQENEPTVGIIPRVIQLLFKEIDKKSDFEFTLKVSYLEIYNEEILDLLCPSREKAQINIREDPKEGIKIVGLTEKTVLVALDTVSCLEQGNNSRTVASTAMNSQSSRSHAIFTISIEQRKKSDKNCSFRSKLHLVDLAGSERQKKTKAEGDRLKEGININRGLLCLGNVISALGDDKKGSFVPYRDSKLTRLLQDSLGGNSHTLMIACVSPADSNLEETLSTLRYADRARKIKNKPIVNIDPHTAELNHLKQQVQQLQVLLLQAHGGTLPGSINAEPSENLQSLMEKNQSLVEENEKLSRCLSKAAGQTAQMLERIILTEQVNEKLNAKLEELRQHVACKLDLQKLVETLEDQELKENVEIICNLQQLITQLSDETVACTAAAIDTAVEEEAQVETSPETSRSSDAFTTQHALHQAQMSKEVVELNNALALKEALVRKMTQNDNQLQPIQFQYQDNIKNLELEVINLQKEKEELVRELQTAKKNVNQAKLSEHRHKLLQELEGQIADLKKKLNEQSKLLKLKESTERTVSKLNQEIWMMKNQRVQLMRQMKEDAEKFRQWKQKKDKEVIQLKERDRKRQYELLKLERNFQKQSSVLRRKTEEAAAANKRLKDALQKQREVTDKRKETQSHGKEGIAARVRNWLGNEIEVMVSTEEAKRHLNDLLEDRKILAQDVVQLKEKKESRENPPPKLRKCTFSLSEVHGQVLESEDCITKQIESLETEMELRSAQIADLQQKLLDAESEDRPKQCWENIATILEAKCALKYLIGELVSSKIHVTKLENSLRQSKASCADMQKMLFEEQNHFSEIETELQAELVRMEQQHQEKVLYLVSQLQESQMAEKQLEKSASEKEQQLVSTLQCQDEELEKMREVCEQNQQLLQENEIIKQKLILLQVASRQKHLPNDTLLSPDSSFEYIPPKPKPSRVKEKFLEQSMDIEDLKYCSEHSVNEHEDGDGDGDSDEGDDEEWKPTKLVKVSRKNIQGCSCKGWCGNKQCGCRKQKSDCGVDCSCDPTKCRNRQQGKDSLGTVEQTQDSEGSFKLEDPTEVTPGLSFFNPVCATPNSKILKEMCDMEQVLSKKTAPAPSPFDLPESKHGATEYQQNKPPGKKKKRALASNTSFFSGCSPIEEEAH
inactive: alvocidib -0.01 | [1] 0.024 | defactinib 0.008 | [2] -0.039 | encorafenib 0.034 | [3] 0.146 | alisertib -0.018 | [4] -0.006 | gefitinib -0.018 | lapatinib 0.03 | pictilisib -0.001 | crizotinib -0.02 | [5] 0.029 | duvelisib -0.023 | gandotinib -0.051 | tozasertib -0.033 | doramapimod 0.015 | bafetinib -0.04 | [6] 0.035
active: Tubastatin A -0.207

LYAR (UniProt Q9NX58)
active: [5] 0.269
inactive: alvocidib 0.072 | Tubastatin A 0.018 | [1] 0.006 | defactinib 0.014 | [2] -0.002 | encorafenib -0.005 | [3] 0.021 | alisertib 0.005 | [4] -0.001 | gefitinib -0.043 | lapatinib 0 | pictilisib 0.025 | crizotinib 0.005 | duvelisib 0.017 | gandotinib -0.119 | tozasertib -0.025 | doramapimod -0.017 | bafetinib -0.008 | [6] -0.099

LTN1 isoform 3 (UniProt O94822)
inactive: alvocidib 0.016 | Tubastatin A -0.259 | [1] -0.014 | defactinib -0.009 | [2] -0.063 | encorafenib 0.034 | [3] -0.072 | alisertib 0.017 | [4] 0.035 | gefitinib -0.021 | lapatinib 0.086 | pictilisib -0.017 | crizotinib -0.046 | [5] 0.027 | duvelisib -0.029 | gandotinib -0.18 | tozasertib 0.003 | doramapimod 0.009 | bafetinib -0.071 | [6] 0.007

MED14 (UniProt O60244)
inactive: alvocidib -0.017 | Tubastatin A -0.068 | [1] 0.051 | defactinib -0.008 | [2] 0.015 | encorafenib 0.012 | [3] 0.003 | alisertib -0.028 | [4] -0.018 | gefitinib 0.001 | lapatinib -0.032 | pictilisib -0.006 | crizotinib -0.016 | [5] -0.058 | duvelisib -0.033 | gandotinib -0.016 | tozasertib 0.046 | doramapimod -0.028 | bafetinib -0.036 | [6] 0.037

MAPK3 (UniProt P27361)
UniProt P27361, sequence (P27361 whole entry, looked up): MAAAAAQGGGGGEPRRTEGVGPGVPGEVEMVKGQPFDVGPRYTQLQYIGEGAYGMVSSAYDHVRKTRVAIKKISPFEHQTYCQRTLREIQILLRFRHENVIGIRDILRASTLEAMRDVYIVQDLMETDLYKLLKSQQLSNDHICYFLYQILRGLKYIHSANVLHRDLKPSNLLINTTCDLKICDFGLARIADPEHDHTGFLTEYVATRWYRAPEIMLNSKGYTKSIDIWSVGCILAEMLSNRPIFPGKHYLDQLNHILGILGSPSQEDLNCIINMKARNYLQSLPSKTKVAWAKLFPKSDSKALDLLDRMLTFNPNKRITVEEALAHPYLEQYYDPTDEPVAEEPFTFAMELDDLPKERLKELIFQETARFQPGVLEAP
inactive: alvocidib 0.018 | Tubastatin A 0.037 | defactinib 0.061 | [2] 0.079 | encorafenib -0.035 | [3] 0.05 | alisertib -0.028 | [4] 0.052 | gefitinib -0.018 | lapatinib -0.028 | pictilisib 0 | crizotinib -0.01 | [5] -0.021 | duvelisib -0.01 | gandotinib 0.089 | tozasertib -0.038 | doramapimod -0.023 | bafetinib 0.021 | [6] -0.043
active: [1] 0.29

KIF22 (UniProt Q14807)
UniProt Q14807, sequence (Q14807 whole entry, looked up): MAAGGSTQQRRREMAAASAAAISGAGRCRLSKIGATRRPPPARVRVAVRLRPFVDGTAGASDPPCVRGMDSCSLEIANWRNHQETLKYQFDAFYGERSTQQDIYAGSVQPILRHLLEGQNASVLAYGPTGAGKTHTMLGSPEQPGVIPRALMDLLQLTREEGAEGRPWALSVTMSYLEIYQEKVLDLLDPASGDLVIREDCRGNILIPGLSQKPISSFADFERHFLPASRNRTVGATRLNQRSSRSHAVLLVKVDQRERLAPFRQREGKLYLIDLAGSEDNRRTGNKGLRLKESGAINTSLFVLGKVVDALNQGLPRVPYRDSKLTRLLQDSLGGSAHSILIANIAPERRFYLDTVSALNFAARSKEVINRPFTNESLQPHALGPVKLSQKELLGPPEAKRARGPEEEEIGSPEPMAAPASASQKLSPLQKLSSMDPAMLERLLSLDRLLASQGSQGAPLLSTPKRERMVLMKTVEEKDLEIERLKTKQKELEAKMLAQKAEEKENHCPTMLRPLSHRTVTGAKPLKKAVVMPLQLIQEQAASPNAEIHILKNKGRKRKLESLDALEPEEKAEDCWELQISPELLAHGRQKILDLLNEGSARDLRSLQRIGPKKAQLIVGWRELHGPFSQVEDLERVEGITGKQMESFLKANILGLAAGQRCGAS
inactive: alvocidib -0.121 | Tubastatin A 0.099 | [1] -0.059 | defactinib 0.175 | [2] 0.137 | encorafenib 0.012 | [3] -0.017 | alisertib 0.011 | [4] 0.171 | gefitinib -0.013 | lapatinib -0.149 | pictilisib -0.07 | crizotinib -0.29 | [5] -0.201 | duvelisib -0.02 | gandotinib 0.238 | tozasertib -0.043 | doramapimod -0.009 | bafetinib -0.068 | [6] 0.33

KIF14 (UniProt Q15058)
inactive: alvocidib -0.031 | Tubastatin A -0.217 | [1] 0.032 | defactinib 0.043 | [2] 0.011 | encorafenib 0.038 | [3] 0.045 | alisertib -0.028 | [4] 0.013 | gefitinib 0.001 | lapatinib 0.016 | pictilisib -0.277 | crizotinib -0.053 | [5] -0.082 | duvelisib 0.025 | gandotinib -0.011 | tozasertib 0.002 | doramapimod 0.046 | bafetinib -0.087 | [6] 0.042

MAP1S (UniProt Q66K74)
UniProt Q66K74, sequence (Q66K74 whole entry, looked up): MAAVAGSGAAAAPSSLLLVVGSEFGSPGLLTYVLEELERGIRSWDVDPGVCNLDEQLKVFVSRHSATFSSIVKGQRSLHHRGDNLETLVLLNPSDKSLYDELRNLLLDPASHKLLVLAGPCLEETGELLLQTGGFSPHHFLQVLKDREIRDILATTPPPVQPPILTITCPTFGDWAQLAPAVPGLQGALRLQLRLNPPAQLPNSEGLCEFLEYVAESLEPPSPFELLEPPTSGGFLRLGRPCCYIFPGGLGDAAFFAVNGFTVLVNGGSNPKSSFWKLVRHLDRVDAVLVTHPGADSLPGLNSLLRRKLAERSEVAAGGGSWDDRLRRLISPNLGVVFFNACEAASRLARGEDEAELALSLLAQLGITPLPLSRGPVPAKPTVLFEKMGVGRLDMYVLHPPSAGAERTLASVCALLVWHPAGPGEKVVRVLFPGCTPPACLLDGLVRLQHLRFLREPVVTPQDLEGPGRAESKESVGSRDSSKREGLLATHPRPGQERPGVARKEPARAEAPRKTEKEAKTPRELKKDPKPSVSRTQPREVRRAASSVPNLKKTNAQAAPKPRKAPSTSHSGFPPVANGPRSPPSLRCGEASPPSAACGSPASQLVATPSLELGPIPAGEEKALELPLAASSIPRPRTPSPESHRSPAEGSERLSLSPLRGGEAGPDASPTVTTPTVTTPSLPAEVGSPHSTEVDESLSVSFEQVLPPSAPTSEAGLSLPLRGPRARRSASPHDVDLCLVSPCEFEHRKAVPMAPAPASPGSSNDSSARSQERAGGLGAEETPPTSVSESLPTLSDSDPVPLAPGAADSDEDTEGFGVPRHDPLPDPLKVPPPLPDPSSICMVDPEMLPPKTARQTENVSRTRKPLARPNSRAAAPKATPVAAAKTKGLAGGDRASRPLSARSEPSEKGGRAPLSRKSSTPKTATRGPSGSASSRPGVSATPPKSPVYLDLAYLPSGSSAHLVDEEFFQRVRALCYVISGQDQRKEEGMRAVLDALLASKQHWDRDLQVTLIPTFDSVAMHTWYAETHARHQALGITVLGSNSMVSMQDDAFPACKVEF
inactive: alvocidib 0.027 | Tubastatin A -0.072 | [1] -0.01 | defactinib 0.018 | [2] -0.015 | encorafenib 0.008 | [3] 0.06 | alisertib 0.006 | [4] -0.008 | gefitinib -0.021 | lapatinib 0.009 | pictilisib -0.06 | crizotinib -0.016 | [5] -0.021 | duvelisib 0.004 | gandotinib -0.065 | tozasertib 0.035 | doramapimod 0.003 | bafetinib -0.03 | [6] 0.049

MPI (UniProt P34949)
UniProt P34949, sequence (P34949 whole entry, looked up): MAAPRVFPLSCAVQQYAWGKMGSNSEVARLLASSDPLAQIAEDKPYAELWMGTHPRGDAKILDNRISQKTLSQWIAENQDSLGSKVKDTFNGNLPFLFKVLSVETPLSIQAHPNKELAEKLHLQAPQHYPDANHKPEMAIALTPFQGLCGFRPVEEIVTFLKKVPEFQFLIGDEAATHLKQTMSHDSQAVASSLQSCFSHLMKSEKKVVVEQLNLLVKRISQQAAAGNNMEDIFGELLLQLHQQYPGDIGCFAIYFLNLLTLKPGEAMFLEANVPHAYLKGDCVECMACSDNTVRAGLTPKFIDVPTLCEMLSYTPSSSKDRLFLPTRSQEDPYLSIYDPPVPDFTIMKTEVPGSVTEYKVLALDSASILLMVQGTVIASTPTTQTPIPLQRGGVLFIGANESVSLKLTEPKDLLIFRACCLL
active: [3] 0.477
inactive: alvocidib 0.051 | Tubastatin A 0.024 | [1] -0.02 | defactinib -0.007 | [2] 0.035 | encorafenib -0.01 | alisertib 0.018 | [4] 0.01 | gefitinib -0.014 | lapatinib 0.02 | pictilisib -0.017 | crizotinib -0.029 | [5] 0.174 | duvelisib 0.007 | gandotinib -0.055 | tozasertib -0.043 | doramapimod 0.032 | bafetinib 0.013 | [6] -0.014

MAPK1 (UniProt P28482)
UniProt P28482, sequence (P28482 whole entry, looked up): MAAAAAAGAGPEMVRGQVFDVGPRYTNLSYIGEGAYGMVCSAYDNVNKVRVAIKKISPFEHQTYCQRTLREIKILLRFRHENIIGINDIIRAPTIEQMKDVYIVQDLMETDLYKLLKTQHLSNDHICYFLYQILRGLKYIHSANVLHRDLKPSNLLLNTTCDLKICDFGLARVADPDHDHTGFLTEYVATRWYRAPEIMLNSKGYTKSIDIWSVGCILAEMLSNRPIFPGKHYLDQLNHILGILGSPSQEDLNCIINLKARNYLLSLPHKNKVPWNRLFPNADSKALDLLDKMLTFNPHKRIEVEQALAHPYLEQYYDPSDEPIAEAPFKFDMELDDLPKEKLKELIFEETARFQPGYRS
active: [1] 0.242
inactive: alvocidib 0.051 | Tubastatin A 0.061 | defactinib 0.091 | [2] -0.007 | encorafenib -0.062 | [3] 0.031 | alisertib -0.038 | [4] 0.043 | gefitinib 0.014 | lapatinib -0.018 | pictilisib 0.005 | crizotinib 0.065 | [5] -0.004 | duvelisib 0.004 | gandotinib 0.036 | tozasertib -0.01 | doramapimod -0.013 | bafetinib 0.004 | [6] -0.061

L3HYPDH (UniProt Q96EM0)
inactive: alvocidib 0.023 | Tubastatin A -0.052 | [1] 0.005 | defactinib -0.012 | [2] 0.022 | encorafenib -0.017 | [3] 0.039 | alisertib -0.019 | [4] -0.005 | gefitinib -0.013 | lapatinib -0.019 | pictilisib -0.032 | crizotinib -0.028 | [5] -0.045 | duvelisib -0.014 | gandotinib 0.018 | tozasertib -0.002 | doramapimod 0.036 | bafetinib -0.018 | [6] -0.048
